From PubChem BioAssay
CTSL1 counter-1 = cathepsin L1 inhibition, PFM18AAP counter-screen. 300,000 tested, 0.49% active. inhibition, % at 5.96 µM. recombinant F. hepatica cathepsin L1, Z-Leu-Arg-MCA fluorescence. AID 1906;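 active means inhibition above the mean of all tested compounds plus 3 SD, set per screening campaign, cut at about 17% in these data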
Rin1 Abl inh = blocks binding of human Rin1 to Abl; inhibition, % at 7.35 µM; TR-FRET Rin1/Abl binding, biochemical; 360,000 tested, 0.4% active; in the data active means inhibition above about 5%, passing the limit was not always enough
PfM18AAP inh-1 = PfM18AAP enzyme inhibition; inhibition, % at 7.35 µM; AID 1822; 290,000 tested, 1.2% active; recombinant PfM18AAP, H-Glu-NHMec fluorogenic cleavage;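 active means inhibition above the campaign mean inhibition over all tested compounds plus 3 SD, cut at about 28% in these data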
Calb FLC = affects C. albicans growth with fluconazole; 300,000 tested, 0.57% active; C. albicans CaCi-2 (fluconazole-resistant clinical isolate) + fluconazole, Alamar Blue growth, 48 h; growth inhibition, % (no concentration beside the values);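 active means growth inhibition above about 58% in most replicates, limit read from the data, passing the limit was not always enough; inconclusive means exactly half the replicates above a set limit; inactive means most replicates below a set limit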;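 further: all wells also contain fluconazole at 8 µg/ml as a sub-toxic cotreatment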
PfM18AAP inh-2 = PfM18AAP inhibition, confirmation. 2,400 tested, 28% active. shares compounds with PfM18AAP inh-1. inhibition, % at 7.35 µM. recombinant PfM18AAP, H-Glu-NHMec fluorogenic cleavage;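 active means mean inhibition over replicate wells above the hit cutoff set for the earlier primary screen, cut at about 29% in these data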
CTSL1 counter-2 = Cathepsin L (human) inhibition, confirmation | shares compounds with PfM18AAP inh-1 | 2,400 tested, under 10 active | inhibition, % at 5.96 µM | purified cathepsin L1, Z-Leu-Arg-MCA fluorescence;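 active means average inhibition across replicates above the hit cutoff set in the earlier primary screen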
Numbers stand for hits; 0 = inactive; ? = inconclusive; - = not tested or not shown. Sampled rows, rich in hits. Any-hit rate of the full collection: about 2.1%.

SMILES	CTSL1 counter-1	Rin1 Abl inh	PfM18AAP inh-1	Calb FLC	PfM18AAP inh-2	CTSL1 counter-2
CCN1CCN(C(=S)c2ccc(Cl)cc2)CC1	0	0	44	0	36	0
O=C(c1cc(=O)[nH]c2ccccc12)N1CC=C(c2ccccc2)CC1	0	0	-	0	-	-
CC(C)c1nnc(NC(=O)CSc2ncn[nH]2)s1	0	0	42	0	52	0
CCCCNC(=O)C(=O)Nc1cc2c3c(c1)CCC(=O)N3CCC2	0	0	0	0	-	-
Cc1ccc(N/N=C/c2c(O)cc(C)oc2=O)cc1	0	0	0	0	-	-
COc1cccc(-n2c(=O)c3ccccc3n3c(=S)[nH]nc23)c1	0	0	36	0	0	0
Cc1cc(C)nc(SCC(=O)c2ccc(O)c(O)c2)n1	0	0	50	0	0	0
CC(C)C(Nc1ccc(S(=O)(=O)N2CCOCC2)cc1[N+](=O)[O-])C(=O)O (centres undefined)	0	0	0	0	-	-
CC(=O)N1CCN(c2ccc(N=Cc3c(O)n(Cc4ccccc4)c(=O)[nH]c3=O)cc2)CC1	-	0	33	0	0	0
O=C(N/N=C/c1c[nH]c2ccccc12)c1cccc(O)c1	0	0	0	0	-	-
COc1ccc(CN2CN(c3ccc(Cl)cc3)C(=O)N(n3cnnc3)C2)cc1	0	0	51	0	40	0
O=C(O)Cc1ccc2ocnc2c1	0	0	45	0	0	0
CCN(CC(=O)Nc1ccc(NC(C)=O)cc1)C(=O)CSc1nnc(-c2ccco2)n1CC	0	0	-	0	-	-
Cc1ccc(C2=N/C(=C\N3CCCCC3)C(=O)O2)cc1	0	0	0	0	-	-
Nc1nc(Nc2ccccc2)n[nH]1	0	0	45	-	0	0
C/C(=N\NC(=O)c1cccc(S(=O)(=O)N2CCOCC2)c1)c1ccc(C#N)cc1	0	0	0	0	-	-
Cc1ccc(Nc2nc(=O)c3cccnc3s2)cc1	0	0	0	0	-	-
CC(C)(C)c1cc[n+](-c2[nH]c(=O)sc2/C=N/NC([S-])=Nc2ccccc2)cc1	0	0	35.0	0	0	0
CN(C)c1ccc(N=Cc2cccn2C)cc1	0	0	58	85	0	0
COc1ccc(C(=O)NNC(=O)Nc2ccc(C)cc2)cc1	0	0	45	0	0	0
Cc1ccc(C(=O)C(NC(=O)c2ccco2)Nc2sc3c(c2C(N)=O)CCCC3)cc1 (centres undefined)	0	-	40	0	0	0
O=C(NNC(=O)c1ccc[nH]1)Nc1cccc(C(F)(F)F)c1	0	0	53	0	0	0
CCOC(=O)c1c(NC(=O)OC)sc(C(=O)N(CC)CC)c1C	0	0	33	0	0	0
CCOC(=O)C(C(=O)Nc1ccccc1)C1CCCCC1 (centres undefined)	0	0	0	0	-	-
CCOC(=O)NC1c2ccccc2Oc2ccccc21	0	0	0	0	-	-
SMILES	CTSL1 counter-1	Rin1 Abl inh	PfM18AAP inh-1	Calb FLC	PfM18AAP inh-2	CTSL1 counter-2
Cc1n[nH]c(=S)n(NC(=O)/C=C/C(=O)Nn2c(=S)[nH]nc(C)c2=O)c1=O	-	0	35	0	0	0
COc1ccc(OC)c(NC(=O)NNC(=O)c2cc3occc3[nH]2)c1	0	0	56	0	35	0
Cn1cc(P(=S)(N2CCOCC2)N2CCOCC2)cc1P(=O)(N1CCOCC1)N1CCOCC1	0	0	0	0	-	-
CCOc1ccccc1N1CCN(Cc2cccc(OC)c2O)CC1	0	0	0	0	-	-
COC(=O)CN(n1cnnc1)S(=O)(=O)c1ccc(C)cc1	0	0	84	0	79	0
NNc1nc(Nc2ccccc2)nc(Nc2ccccc2)n1	0	0	0	0	-	-
Cc1cc(C)cc(Nc2ccc(C(=O)O)cc2[N+](=O)[O-])c1	0	0	0	0	-	-
CN1CCc2c(sc(/N=C/c3cc(Cl)ccc3O)c2C#N)C1	0	0	0	0	-	-
COc1ccc(C(=O)NCc2nnc(SCC(=O)Nc3nc4ccccc4s3)o2)cc1	0	0	0	0	-	-
O=C(NNc1nc2ccccc2s1)c1ccccc1F	0	0	47	0	0	0
COC(=O)c1ccc(SC)cn1	0	0	0	0	-	-
Cc1n[nH]c(=S)n(NC(=O)CC(=O)Nn2c(=S)[nH]nc(C)c2=O)c1=O	0	0	42	93	0	0
Cc1[nH]c(=S)c(C#N)c(C)c1Cc1ccccc1	0	0	0	0	-	-
O=C(N/N=C/c1c[nH]c2ccccc12)c1ccc(O)c(O)c1	0	0	70	0	50	0
CCOc1cc(N2CCOCC2)c(OCC)cc1NC(=O)COC(=O)c1c(CC)noc1C	-	0	-	-	-	-
Oc1ccc(N2CCN(Cc3cc4c(cc3Br)OCCO4)CC2)cc1	0	0	39	0	0	0
Cc1nc2ccc(S(=O)(=O)NCC(=O)N3CCN(c4ccccc4)CC3)cc2s1	0	0	0	0	-	-
O=C(OCc1ccccc1Cl)C1CC(=O)N(Cc2ccco2)C1 (centres undefined)	0	0	-	0	-	-
Cc1ccc2nc(/C(C#N)=C/c3ccc(O)c(O)c3)[nH]c2c1	0	0	60	0	36	0
Cn1c(=O)c2ncn(CC(=O)Nc3ccc4oc(-c5cccc6ccccc56)nc4c3)c2n(C)c1=O	-	-	0	-	-	-
Cc1ccc(C(=O)n2nc(C#N)c(C#N)c2N)cc1	0	0	0	0	-	-
CCOC(=O)N1CCN(Cc2ccc3c(c2)OCO3)CC1	0	0	0	0	-	-
O=C(O)C(CO)(c1ccccc1)c1ccccc1	0	0	0	0	-	-
Clc1ccc(Nc2ncn[nH]2)cc1	0	0	34	0	0	0
CCC(NC(=O)Nc1ccc(O)cc1)(C(F)(F)F)C(F)(F)F	0	0	39	-	0	0
SMILES	CTSL1 counter-1	Rin1 Abl inh	PfM18AAP inh-1	Calb FLC	PfM18AAP inh-2	CTSL1 counter-2
Cc1cc(C(=O)CSc2nc(N)cc(N)n2)c(C)n1-c1cccc(F)c1	0	0	34	0	0	0
Cc1ccc(NC(=O)CN(c2ccc(Cl)cc2)S(=O)(=O)c2cc([N+](=O)[O-])ccc2Cl)c(C)c1	0	0	0	0	-	-
O=C(OCn1cncn1)c1ccc(Cl)cc1Cl	0	0	53	0	29	0
COc1cc(/C=C/C(=O)c2c(O)cc(C)oc2=O)cc(OC)c1O	0	0	42	0	0	0
CC1(c2nnc(-c3ccccc3)o2)CC(c2ccccc2)=NO1 (centres undefined)	0	0	-	0	-	-
CCCCOP(=O)(c1ccc(N(C)C)cc1)C(O)c1ccc(N(C)C)cc1 (centres undefined)	0	0	34.1	0	0	0
O=C(COC(=O)c1ccccc1NC(=O)c1ccccc1)c1ccc([N+](=O)[O-])cc1	0	0	40.4	?	0	0
Nc1nnc(SCCOc2ccccc2)s1	0	0	0	0	-	-
CC(C)n1cnc2c(=S)nc[nH]c21	0	0	0	0	0	0
COc1ccc([C@H]2CC(=O)C=C(c3cccc(NC(C)=O)c3)C2)cc1	-	0	-	-	-	-
